The full data set covers some 7,900 targets. This sample favours those with a hit. About 0.6% of all pairs of compound and target were hits. Unmarked numbers belong to inactive results.
Assays:
Test in all cases: log2 fold change, soluble protein after heating vs DMSO (PISA); higher = thermal stabilisation; K562 cells, 10 uM, 30 min; active = over 0.2 and 3.5 SD of the protein, either way, in both replicates (recomputed)
[1] = compound: COC1=CC=C(C=C1)CN2C=CC3=C2C=C(C=C3)C(=O)NO
Summary of the method: (§1)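 K562 cells at 2×10^6 cells/mL were treated for 30 min with 10 μM compound, and aliquots were heated for 3 min over 48°C-58°C before pooling. Extraction used PBS with 0.5% NP-40 at 4°C, and soluble protein was the supernatant after 21,000xg for 90 min, measured by TMTpro 16plex LC-MS/MS with channel sums equalised. Thermal stability values, relative to control samples and from duplicates, are log2 fold changes.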

filanesib = compound: CON(C)C(=O)N1N=C(c2cc(F)ccc2F)S[C@@]1(CCCN)c1ccccc1 [filanesib]
Summary of the method: as §1

zotarolimus = compound: CO[C@H]1C[C@@H]2CC[C@@H](C)[C@@](O)(O2)C(=O)C(=O)N2CCCC[C@H]2C(=O)O[C@H]([C@H](C)C[C@@H]2CC[C@H](n3cnnn3)[C@H](OC)C2)CC(=O)[C@H](C)/C=C(\C)[C@@H](O)[C@@H](OC)C(=O)[C@H](C)C[C@H](C)/C=C/C=C/C=C/1C [zotarolimus]
Summary of the method: as §1

idasanutlin = compound: COc1cc(C(=O)O)ccc1NC(=O)[C@@H]1N[C@@H](CC(C)(C)C)[C@](C#N)(c2ccc(Cl)cc2F)[C@H]1c1cccc(Cl)c1F [idasanutlin]
Summary of the method: as §1

alisertib = compound: COc1cc(Nc2ncc3c(n2)-c2ccc(Cl)cc2C(c2c(F)cccc2OC)=NC3)ccc1C(=O)O [alisertib]
Summary of the method: as §1

[2] = compound: COc1cc2nc(-c3cc(F)ccc3O)nc(N[C@@H]3CNC[C@H]3C(C)(C)O)c2cc1OC
Summary of the method: as §1

gefitinib = compound: COc1cc2ncnc(Nc3ccc(F)c(Cl)c3)c2cc1OCCCN1CCOCC1 [gefitinib]
Summary of the method: as §1

[3] = compound: COc1cccc2cc(-c3nc([C@H]4CC[C@H](C(=O)O)CC4)n4ncnc(N)c34)[nH]c12
Summary of the method: as §1

lapatinib = compound: CS(=O)(=O)CCNCc1ccc(-c2ccc3ncnc(Nc4ccc(OCc5cccc(F)c5)c(Cl)c4)c3c2)o1 [lapatinib]
Summary of the method: as §1

pictilisib = compound: CS(=O)(=O)N1CCN(Cc2cc3nc(-c4cccc5[nH]ncc45)nc(N4CCOCC4)c3s2)CC1 [pictilisib]
Summary of the method: as §1

[4] = compound: CS(=O)(=O)c1ccc(-c2cnc(N)c(C(=O)Nc3ccccc3)n2)cc1
Summary of the method: as §1

crizotinib = compound: C[C@@H](Oc1cc(-c2cnn(C3CCNCC3)c2)cnc1N)c1c(Cl)ccc(F)c1Cl [crizotinib]
Summary of the method: as §1

[5] = compound: C[C@@H]1COCCN1C2=NC(=NC(=C2)C3(CC3)S(=O)(=O)C)C4=C5C=CNC5=CC=C4
Summary of the method: as §1

[6] = compound: C[C@H](C1=CC=C(C=C1)C(=O)NC2=C3C=CNC3=NC=C2)N
Summary of the method: as §1

duvelisib = compound: C[C@H](Nc1ncnc2nc[nH]c12)c1cc2cccc(Cl)c2c(=O)n1-c1ccccc1 [duvelisib]
Summary of the method: as §1

gandotinib = compound: Cc1cc(Nc2cc(CN3CCOCC3)c3nc(C)c(Cc4ccc(Cl)cc4F)n3n2)n[nH]1 [gandotinib]
Summary of the method: as §1

tozasertib = compound: Cc1cc(Nc2cc(N3CCN(C)CC3)nc(Sc3ccc(NC(=O)C4CC4)cc3)n2)n[nH]1 [tozasertib]
Summary of the method: as §1

[7] = compound: Cc1cc(SCc2sc(-c3ccc(C(F)(F)F)cc3)nc2C)ccc1OCC(=O)O
Summary of the method: as §1

doramapimod = compound: Cc1ccc(-n2nc(C(C)(C)C)cc2NC(=O)Nc2ccc(OCCN3CCOCC3)c3ccccc23)cc1 [doramapimod]
Summary of the method: as §1

ispinesib = compound: Cc1ccc(C(=O)N(CCCN)[C@@H](c2nc3cc(Cl)ccc3c(=O)n2Cc2ccccc2)C(C)C)cc1 [ispinesib]
Summary of the method: as §1

UniProt P30043, sequence (P30043 whole entry, looked up): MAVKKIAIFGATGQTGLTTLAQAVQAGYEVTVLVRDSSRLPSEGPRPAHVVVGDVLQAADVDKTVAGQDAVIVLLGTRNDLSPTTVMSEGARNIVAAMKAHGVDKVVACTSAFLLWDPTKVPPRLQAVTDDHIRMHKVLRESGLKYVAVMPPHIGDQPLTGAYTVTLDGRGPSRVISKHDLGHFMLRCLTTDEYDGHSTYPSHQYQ
UniProt Q8NHH9, sequence (Q8NHH9 whole entry, looked up): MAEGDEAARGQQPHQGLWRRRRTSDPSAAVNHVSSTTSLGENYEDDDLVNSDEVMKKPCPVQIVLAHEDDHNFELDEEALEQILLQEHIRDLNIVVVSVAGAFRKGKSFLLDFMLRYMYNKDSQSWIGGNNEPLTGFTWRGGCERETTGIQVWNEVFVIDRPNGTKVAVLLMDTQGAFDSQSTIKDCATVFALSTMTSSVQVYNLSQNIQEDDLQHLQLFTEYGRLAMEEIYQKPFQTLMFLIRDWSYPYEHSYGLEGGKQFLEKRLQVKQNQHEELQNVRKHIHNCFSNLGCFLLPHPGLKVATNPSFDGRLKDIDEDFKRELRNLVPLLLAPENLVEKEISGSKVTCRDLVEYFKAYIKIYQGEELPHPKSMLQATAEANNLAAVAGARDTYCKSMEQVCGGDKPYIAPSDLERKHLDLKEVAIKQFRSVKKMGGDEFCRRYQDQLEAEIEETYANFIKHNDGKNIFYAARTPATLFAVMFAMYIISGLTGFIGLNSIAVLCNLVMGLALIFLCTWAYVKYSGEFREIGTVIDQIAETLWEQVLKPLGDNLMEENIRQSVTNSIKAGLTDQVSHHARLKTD
UniProt P10398, sequence (P10398 whole entry, looked up): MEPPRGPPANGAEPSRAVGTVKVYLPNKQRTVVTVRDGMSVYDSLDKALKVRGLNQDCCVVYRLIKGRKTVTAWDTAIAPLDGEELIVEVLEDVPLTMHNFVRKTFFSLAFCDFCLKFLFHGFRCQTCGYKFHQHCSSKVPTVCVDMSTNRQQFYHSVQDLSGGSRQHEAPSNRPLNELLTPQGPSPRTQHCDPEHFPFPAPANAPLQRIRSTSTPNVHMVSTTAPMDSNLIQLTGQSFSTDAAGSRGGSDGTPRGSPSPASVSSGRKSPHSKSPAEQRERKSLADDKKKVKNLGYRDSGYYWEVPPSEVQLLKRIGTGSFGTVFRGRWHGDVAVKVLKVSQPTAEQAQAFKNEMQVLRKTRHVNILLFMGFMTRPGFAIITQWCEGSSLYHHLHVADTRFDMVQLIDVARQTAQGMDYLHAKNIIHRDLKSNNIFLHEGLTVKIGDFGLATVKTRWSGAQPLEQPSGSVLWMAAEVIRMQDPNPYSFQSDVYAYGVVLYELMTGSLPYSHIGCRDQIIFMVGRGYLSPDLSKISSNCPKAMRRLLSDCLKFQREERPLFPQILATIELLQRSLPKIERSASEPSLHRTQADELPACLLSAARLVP
UniProt Q9BRQ8, sequence (Q9BRQ8 whole entry, looked up): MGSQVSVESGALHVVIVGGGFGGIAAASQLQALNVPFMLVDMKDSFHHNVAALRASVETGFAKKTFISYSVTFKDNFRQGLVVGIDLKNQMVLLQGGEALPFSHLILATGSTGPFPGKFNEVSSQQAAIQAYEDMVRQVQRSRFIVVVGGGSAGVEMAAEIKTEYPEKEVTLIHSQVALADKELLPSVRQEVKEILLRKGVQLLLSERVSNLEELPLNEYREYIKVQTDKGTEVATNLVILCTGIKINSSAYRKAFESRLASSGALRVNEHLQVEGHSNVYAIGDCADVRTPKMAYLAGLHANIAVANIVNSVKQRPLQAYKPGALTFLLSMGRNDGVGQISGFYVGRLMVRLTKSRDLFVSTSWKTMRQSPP
UniProt P24666, sequence (P24666 whole entry, looked up): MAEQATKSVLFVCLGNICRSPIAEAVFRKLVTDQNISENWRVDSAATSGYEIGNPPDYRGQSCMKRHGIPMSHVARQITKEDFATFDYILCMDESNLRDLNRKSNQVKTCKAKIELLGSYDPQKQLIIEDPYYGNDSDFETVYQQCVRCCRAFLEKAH
UniProt Q7L1Q6, sequence (Q7L1Q6 whole entry, looked up): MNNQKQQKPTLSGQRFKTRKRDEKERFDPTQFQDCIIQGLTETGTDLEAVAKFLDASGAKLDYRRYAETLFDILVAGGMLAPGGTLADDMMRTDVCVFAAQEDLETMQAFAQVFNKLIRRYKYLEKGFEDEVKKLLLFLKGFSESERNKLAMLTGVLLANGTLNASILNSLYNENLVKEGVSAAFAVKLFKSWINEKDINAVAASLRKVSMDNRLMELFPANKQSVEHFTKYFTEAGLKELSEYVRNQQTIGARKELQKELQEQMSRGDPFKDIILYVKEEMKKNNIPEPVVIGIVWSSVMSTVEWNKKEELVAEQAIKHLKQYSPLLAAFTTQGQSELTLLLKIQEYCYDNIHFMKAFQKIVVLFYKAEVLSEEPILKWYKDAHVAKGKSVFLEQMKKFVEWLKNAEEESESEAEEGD
UniProt Q8N6H7, sequence (Q8N6H7 whole entry, looked up): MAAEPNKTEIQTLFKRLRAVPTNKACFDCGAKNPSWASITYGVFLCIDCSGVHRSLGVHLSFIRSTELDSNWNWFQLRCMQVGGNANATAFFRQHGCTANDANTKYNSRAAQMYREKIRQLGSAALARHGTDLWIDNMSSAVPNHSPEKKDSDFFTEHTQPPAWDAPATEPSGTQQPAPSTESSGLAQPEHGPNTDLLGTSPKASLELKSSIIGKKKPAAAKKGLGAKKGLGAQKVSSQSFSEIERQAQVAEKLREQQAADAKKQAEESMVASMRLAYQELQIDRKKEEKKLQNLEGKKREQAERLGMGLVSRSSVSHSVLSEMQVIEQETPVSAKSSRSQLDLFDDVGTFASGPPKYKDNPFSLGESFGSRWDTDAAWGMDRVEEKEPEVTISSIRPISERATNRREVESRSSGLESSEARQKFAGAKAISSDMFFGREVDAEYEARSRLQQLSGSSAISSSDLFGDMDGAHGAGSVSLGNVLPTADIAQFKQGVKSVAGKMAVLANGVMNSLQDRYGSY
UniProt Q6P6C2, sequence (Q6P6C2 whole entry, looked up): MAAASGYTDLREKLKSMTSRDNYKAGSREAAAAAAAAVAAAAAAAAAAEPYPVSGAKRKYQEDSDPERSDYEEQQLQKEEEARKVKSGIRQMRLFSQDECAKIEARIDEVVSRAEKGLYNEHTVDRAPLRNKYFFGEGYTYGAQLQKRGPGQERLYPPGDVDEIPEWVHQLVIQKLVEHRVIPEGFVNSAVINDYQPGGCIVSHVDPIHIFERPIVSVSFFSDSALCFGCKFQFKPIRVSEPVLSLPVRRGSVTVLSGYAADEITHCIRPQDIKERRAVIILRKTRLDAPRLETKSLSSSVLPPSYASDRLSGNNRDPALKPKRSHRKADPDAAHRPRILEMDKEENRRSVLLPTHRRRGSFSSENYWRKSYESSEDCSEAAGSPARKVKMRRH
UniProt P42330, sequence (P42330 whole entry, looked up): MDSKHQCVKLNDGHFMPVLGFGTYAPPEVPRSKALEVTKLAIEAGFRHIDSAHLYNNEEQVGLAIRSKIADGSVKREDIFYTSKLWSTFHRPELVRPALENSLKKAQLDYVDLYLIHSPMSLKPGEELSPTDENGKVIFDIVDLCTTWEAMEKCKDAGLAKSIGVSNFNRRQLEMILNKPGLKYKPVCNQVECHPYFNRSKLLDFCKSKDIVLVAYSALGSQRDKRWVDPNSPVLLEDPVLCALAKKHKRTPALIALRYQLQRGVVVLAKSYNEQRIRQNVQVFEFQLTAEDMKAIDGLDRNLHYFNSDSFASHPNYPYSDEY
UniProt P49189, sequence (P49189 whole entry, looked up): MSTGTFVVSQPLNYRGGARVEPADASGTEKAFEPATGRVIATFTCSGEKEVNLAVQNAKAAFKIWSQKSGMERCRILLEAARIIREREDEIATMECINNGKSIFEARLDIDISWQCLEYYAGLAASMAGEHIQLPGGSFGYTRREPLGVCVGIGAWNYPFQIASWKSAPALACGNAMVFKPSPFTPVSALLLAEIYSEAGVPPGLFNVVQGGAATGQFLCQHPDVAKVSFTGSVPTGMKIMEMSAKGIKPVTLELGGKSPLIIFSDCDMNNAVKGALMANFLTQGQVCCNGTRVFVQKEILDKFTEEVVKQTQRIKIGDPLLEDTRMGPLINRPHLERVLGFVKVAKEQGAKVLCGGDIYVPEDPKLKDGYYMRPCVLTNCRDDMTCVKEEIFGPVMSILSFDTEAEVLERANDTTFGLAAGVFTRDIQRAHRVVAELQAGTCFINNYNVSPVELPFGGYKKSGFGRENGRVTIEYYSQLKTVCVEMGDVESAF
UniProt Q9NX46, sequence (Q9NX46 whole entry, looked up): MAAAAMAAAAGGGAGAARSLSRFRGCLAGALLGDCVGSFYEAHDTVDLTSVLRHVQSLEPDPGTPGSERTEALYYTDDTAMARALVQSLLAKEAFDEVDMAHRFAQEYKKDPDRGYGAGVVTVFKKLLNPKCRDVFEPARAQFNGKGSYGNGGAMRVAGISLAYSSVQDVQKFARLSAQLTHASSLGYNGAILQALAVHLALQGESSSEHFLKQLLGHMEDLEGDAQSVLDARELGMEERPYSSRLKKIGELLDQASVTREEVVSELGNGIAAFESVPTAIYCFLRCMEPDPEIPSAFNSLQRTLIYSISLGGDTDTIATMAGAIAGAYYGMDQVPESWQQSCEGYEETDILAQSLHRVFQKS
UniProt Q9BTE6, sequence (Q9BTE6 whole entry, looked up): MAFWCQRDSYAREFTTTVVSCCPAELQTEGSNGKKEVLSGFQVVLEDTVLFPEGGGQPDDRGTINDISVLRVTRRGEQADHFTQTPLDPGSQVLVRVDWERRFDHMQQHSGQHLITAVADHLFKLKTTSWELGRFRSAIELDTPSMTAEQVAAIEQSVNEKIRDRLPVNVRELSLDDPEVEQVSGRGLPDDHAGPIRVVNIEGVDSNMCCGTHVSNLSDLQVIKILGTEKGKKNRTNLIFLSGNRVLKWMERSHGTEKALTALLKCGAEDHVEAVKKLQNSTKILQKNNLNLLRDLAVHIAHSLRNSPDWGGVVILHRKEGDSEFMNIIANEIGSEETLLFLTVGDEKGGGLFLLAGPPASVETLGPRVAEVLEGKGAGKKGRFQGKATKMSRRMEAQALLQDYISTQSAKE

Row | Target | log2 fold change [1] | log2 fold change (filanesib) | log2 fold change (zotarolimus) | log2 fold change (idasanutlin) | log2 fold change (alisertib) | log2 fold change [2] | log2 fold change (gefitinib) | log2 fold change [3] | log2 fold change (lapatinib) | log2 fold change (pictilisib) | log2 fold change [4] | log2 fold change (crizotinib) | log2 fold change [5] | log2 fold change [6] | log2 fold change (duvelisib) | log2 fold change (gandotinib) | log2 fold change (tozasertib) | log2 fold change [7] | log2 fold change (doramapimod) | log2 fold change (ispinesib)
1 | AIFM2 (UniProt Q9BRQ8) | -0.019 | -0.025 | 0.097 | -0.017 | -0.078 | 0.023 | 0.096 | 0.061 | 0.135 | 0.121 | 0.039 | 0.098 | -0.013 | -0.067 | 0.07 | 0.022 | -0.029 | -0.032 | 0.08 | 0.207 (active)
2 | BLVRB (UniProt P30043) | 0.113 | -0.073 | 0.024 | -0.045 | -0.07 | 0.045 | 0.061 | 0.015 | 0.071 | 0.037 | 0.04 | -0.006 | 0.036 | -0.081 | 0.016 | -0.085 | -0.011 | 0.002 | -0.027 | -0.012
3 | AGPAT3 isoform 3 (UniProt Q9NRZ7) | -0.083 | -0.106 | 0.048 | -0.149 | 0.012 | 0.083 | 0.012 | 0.005 | 0.004 | -0.013 | -0.051 | -0.04 | 0.125 | -0.074 | 0.005 | -0.004 | -0.002 | 0.023 | 0.004 | -0.074
4 | BZW1 isoform 3 (UniProt Q7L1Q6) | 0.033 | -0.069 | 0.052 | -0.152 | -0.078 | -0.032 | -0.028 | -0.13 | -0.071 | -0.071 | 0.007 | -0.426 | 0.007 | 0.051 | -0.03 | -0.189 | 0.054 | 0.181 | -0.008 | -0.209
5 | AKR1C3 (UniProt P42330) | 0.87 (active) | -0.028 | 0.066 | -0.074 | -0.087 | -0.176 | 0.031 | -0.214 | -0.065 | 0.061 | -0.101 | 0.028 | -0.009 | -0.035 | 0.23 | 0.005 | -0.059 | 0.078 | -0.012 | 0.371
6 | AGRN (UniProt O00468) | -0.068 | 0.014 | -0.001 | -0.005 | -0.043 | -0.071 | 0.118 | 0.037 | 0.018 | 0.055 | -0.078 | -0.01 | -0.073 | -0.021 | -0.162 | -0.012 | 0.026 | 0.24 | 0.062 | 0.009
7 | ATL2 (UniProt Q8NHH9) | -0.006 | -0.03 | 0.026 | -0.052 | 0.008 | 0.148 | 0.016 | 0.034 | -0.039 | 0.003 | 0.078 | -0.031 | -0.003 | -0.014 | 0.052 | -0.035 | -0.062 | 0.056 | -0.018 | 0.376 (active)
8 | ADPRHL2 (UniProt Q9NX46) | 0.111 | -0.08 | 0.022 | -0.06 | 0.009 | 0.245 (active) | -0.028 | 0.012 | 0.03 | 0.078 | 0.052 | 0.092 | 0.045 | -0.072 | 0.17 | 0.07 | -0.077 | 0.039 | -0.017 | 0.303 (active)
9 | ACP1 isoform 2 (UniProt P24666) | 0.029 | 0.095 | 0.009 | 0.028 | 0.094 | 0.036 | 0.045 | -0.077 | 0.014 | 0.055 | 0.008 | -0.079 | 0.016 | 0.15 | 0.004 | -0.137 | -0.09 | 0.12 | 0.033 | -0.041
10 | AARSD1 isoform 3 (UniProt Q9BTE6) | -0.47 (active) | -0.013 | 0.012 | 0.076 | -0.067 | -0.012 | 0.083 | -0.081 | 0.045 | 0.029 | 0.062 | 0.054 | 0.012 | 0.013 | -0.04 | -0.081 | 0.055 | 0.038 | -0.05 | 0.067
11 | ALKBH5 (UniProt Q6P6C2) | 0.124 | 0.001 | -0.067 | 0.016 | -0.12 | 0.044 | 0.023 | -0.138 | -0.008 | 0.094 | 0.048 | 0.032 | -0.11 | 0.013 | 0.012 | 0.267 | -0.167 | -0.055 | -0.01 | 0.007
12 | ALDH9A1 isoform 3 (UniProt P49189) | -0.006 | -0.04 | 0.001 | -0.006 | 0.017 | -0.01 | -0.028 | 0.041 | -0.007 | -0.002 | -0.002 | -0.002 | 0.027 | -0.042 | 0.015 | 0.063 | -0.024 | -0.002 | -0.004 | 0.006
13 | ATG9A (UniProt Q7Z3C6) | 0.008 | -0.113 | -0.014 | -0.003 | 0.064 | -0.073 | 0.011 | -0.015 | -0.045 | 0.075 | 0.074 | -0.11 | 0.036 | 0.036 | 0.042 | -0.062 | 0.012 | 0.069 | -0.016 | -0.239 (active)
14 | ARFGAP2 (UniProt Q8N6H7) | -0.067 | 0.024 | -0.005 | -0.029 | -0.058 | 0.156 | -0.004 | -0.064 | -0.001 | 0.013 | -0.04 | 0.042 | 0.062 | 0.007 | 0.033 | -0.101 | 0.026 | 0.066 | -0.009 | 0.039
15 | ARAF (UniProt P10398) | 0 | -0.022 | 0.06 | 0.006 | 0.076 | -0.274 (active) | 0.076 | 0.06 | 0.076 | -0.175 | 0.012 | -0.093 | 0.059 | 0.112 | -0.009 | 0.039 | -0.074 | 0.081 | -0.035 | -0.051
16 | AGPS (UniProt O00116) | 0.074 | -0.145 | 0.05 | -0.037 | -0.03 | -0.044 | 0.069 | 0.048 | 0.018 | -0.003 | 0.016 | -0.038 | 0.048 | -0.053 | 0.099 | -0.047 | -0.005 | 0.19 | 0.018 | 0.015
